PubChem BioAssay
Activity calls are given as the source filed them. Unless noted, no rule for the calls is given here.

Columns and labels:
[1] = A549 cell viability effects, profiling panel, calcein-AM fluorescence, 48 h, basal (AID 1162); conditions: higher = more signal; also: test concentration not given here
[2] = adipocyte viability effects, profiling panel, cell-based, 3T3-L1 adipocytes, calcein-AM fluorescence, 48 h, basal (AID 1163); conditions: 3T3-L1 adipocytes viability, higher = more signal; also: test concentration not given here
[3] = HepG2 cell viability effects, profiling panel, calcein-AM fluorescence, 48 h, basal (AID 1164); conditions: higher = more signal; also: test concentration not given here
[4] = MM1S cell viability effects, profiling panel, calcein-AM fluorescence, 48 h, basal (AID 1165); conditions: higher = more signal;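 also: viability of MM1S multiple myeloma cells under basal unstimulated conditions; test concentration not given here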
[5] = basal RPMI8226 viability, no added stimulus, profiling panel, cell-based, calcein-AM fluorescence, 48 h, PK04 Diversity Set (AID 1166); conditions: RPMI8226 myeloma viability, higher = more signal;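 also: cells grown under basal conditions without added stimulus; test concentration not given here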
[6] = basal HepG2 mitochondrial membrane potential changes, profiling panel, cell-based, JC-1 fluorescence, 24 h, 100 nL compound (AID 1167); conditions: higher = more signal; also: test concentration not given here
[7] = basal 3T3-L1 adipocyte mitochondrial potential changes, profiling panel, cell-based, JC-1 fluorescence, 3T3-L1 adipocytes, 24 h, 100 nL compound (AID 1168); conditions: JC-1 mitochondrial fluorescence, higher = more signal, called active from +8 up or from −8 down; also: test concentration not given here
[8] = basal RPMI8226 mitochondrial membrane potential changes, profiling panel, cell-based, JC-1 fluorescence, 24 h, 100 nL compound (AID 1169); conditions: RPMI8226 myeloma, JC-1 mitochondrial potential fluorescence, higher = more signal; also: test concentration not given here
[9] = basal MM1S mitochondrial membrane potential changes, profiling panel, cell-based, JC-1 fluorescence, 24 h, 100 nL compound (AID 1170); conditions: higher = more signal; also: test concentration not given here
[10] = A549 lung cancer cell viability effects, profiling panel, resazurin fluorescence, 24 h, PK04 Diversity Set (AID 1171); conditions: higher = more signal, called active from +8 up or from −8 down; also: test concentration not given here
[11] = HepG2 liver cancer cell viability effects, profiling panel, resazurin fluorescence, 24 h, PK04 Diversity Set (AID 1172); conditions: higher = more signal; also: test concentration not given here
[12] = basal S. cerevisiae growth modulation, no modifier, primary screen, OD600, strain BY4716, 24 h, basal condition (AID 1173); conditions: OD600, 24 h, higher = more signal, called active from +8 up or from −8 down
[13] = MM1S myeloma cell viability, profiling panel, resazurin fluorescence, basal, 24 h, PK04 Diversity Set (AID 1174); conditions: higher = more signal, called active from +8 up or from −8 down;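 also: MM1S multiple myeloma cell line; test concentration not given here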
[14] = target: Dihydroorotate dehydrogenase (quinone), mitochondrial (Plasmodium falciparum (isolate 3D7)) (UniProt Q08210); assay: PfDHODH enzyme inhibitors, primary screen, biochemical, C-terminal His tag, absorbance 600 nm (AID 1175); conditions: DCIP absorbance 600 nm, higher = more signal, called active from +8 up or from −8 down;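 also: recombinant parasite enzyme with a five histidine tag at its C terminus; test concentration not given here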
[15] = P. aeruginosa biofilm formation inhibitors, primary screen, strain PAO1, LB-PBS medium, absorbance 600 nm (AID 1176); also: test concentration not given here; conditions: P. aeruginosa PAO1 growth/biofilm, A600, 12 h; higher = more signal
[16] = S. cerevisiae RM11-1a growth modifiers, primary screen, strain RM11-1a, OD600, basal, 24 h (AID 1177); conditions: OD600, 24 h, higher = more signal, called active from +8 up or from −8 down;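 also: cultures grown under basal conditions with no added stressor; test concentration not given here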
[17] = E. coli acrAB mutant growth effects, primary screen, E. coli filamentation inducers, strain DRC39, OD650, 24 h (AID 1178); conditions: higher = more signal, called active from +8 up or from −8 down;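 also: growth measured as culture turbidity by optical density at 650 nm; test concentration not given here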
[18] = E. coli acrAB mutant growth effects, primary screen, E. coli filamentation inducers, strain DRC39, OD650, 48 h (AID 1179);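 also: screen aims at cell division blockers that make cells filament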; conditions: E. coli DRC39 delta-acrAB growth, higher = more signal, called active from +8 up or from −8 down
[19] = RPMI8226 myeloma cell viability, profiling panel, resazurin fluorescence, basal, 24 h, PK04 Diversity Set (AID 1180); conditions: higher = more signal;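 also: RPMI8826 multiple myeloma cell line at 5000 cells per well; test concentration not given here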
[20] = target: E3 ubiquitin-protein ligase XIAP (Homo sapiens) (UniProt P98170); assay: XIAP binders, primary screen, biophysical, small-molecule microarray, fluorescence 635 nm (AID 1181); conditions: small-molecule microarray binding, higher = more signal;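 also: score merges 667 nm emission and signal to noise over triplicate slides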
E3 ubiquitin-protein ligase XIAP (Homo sapiens), sequence (P98170 whole entry, looked up): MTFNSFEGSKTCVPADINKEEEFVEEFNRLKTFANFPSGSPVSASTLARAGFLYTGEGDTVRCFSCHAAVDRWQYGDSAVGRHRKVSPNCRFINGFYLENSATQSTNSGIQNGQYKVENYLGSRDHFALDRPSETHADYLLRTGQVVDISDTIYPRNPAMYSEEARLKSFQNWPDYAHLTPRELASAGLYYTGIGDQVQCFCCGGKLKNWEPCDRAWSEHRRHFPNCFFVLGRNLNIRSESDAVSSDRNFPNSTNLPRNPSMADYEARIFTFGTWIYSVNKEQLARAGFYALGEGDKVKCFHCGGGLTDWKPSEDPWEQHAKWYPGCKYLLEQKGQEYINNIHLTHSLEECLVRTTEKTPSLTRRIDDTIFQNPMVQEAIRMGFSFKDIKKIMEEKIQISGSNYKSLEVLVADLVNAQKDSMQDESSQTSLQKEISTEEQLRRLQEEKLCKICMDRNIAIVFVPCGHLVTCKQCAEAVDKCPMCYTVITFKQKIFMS

Dihydroorotate dehydrogenase (quinone), mitochondrial (Plasmodium falciparum (isolate 3D7)), sequence (Q08210 whole entry, looked up): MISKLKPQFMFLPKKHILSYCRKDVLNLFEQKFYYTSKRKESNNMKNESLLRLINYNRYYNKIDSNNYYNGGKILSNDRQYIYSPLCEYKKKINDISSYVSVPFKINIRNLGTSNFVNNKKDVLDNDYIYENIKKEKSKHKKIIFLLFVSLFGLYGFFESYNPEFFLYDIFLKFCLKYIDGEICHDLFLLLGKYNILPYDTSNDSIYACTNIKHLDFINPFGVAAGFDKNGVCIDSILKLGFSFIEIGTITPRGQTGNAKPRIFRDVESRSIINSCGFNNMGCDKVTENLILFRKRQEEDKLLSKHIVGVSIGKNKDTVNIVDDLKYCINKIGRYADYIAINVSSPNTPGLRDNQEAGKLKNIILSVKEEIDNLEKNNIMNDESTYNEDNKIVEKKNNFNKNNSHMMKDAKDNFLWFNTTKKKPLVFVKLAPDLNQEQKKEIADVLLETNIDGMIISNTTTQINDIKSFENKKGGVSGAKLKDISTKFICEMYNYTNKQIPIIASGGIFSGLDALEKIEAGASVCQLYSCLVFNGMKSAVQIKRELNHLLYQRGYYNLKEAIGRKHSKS

Row | Structure (SMILES) | z-score [1] | z-score [2] | z-score [3] | z-score [4] | z-score [5] | z-score [6] | z-score [7] | z-score [8] | z-score [9] | z-score [10] | z-score [11] | z-score [12] | z-score [13] | composite z-score [14] | z-score [15] | z-score [16] | z-score [17] | z-score [18] | z-score [19] | composite z-score [20]
1 | O=C1O[C@@H](c2ccccc2)[C@@H](c2ccccc2)N2[C@@H](c3ccc(O)cc3)[C@]3(C(=O)Nc4ccccc43)[C@@H](C(=O)Nc3nc4ccccc4s3)[C@H]12 | -2.07 | 0.353 | -1.49 | -3.37 | -4.55 | -3.64 | 0.169 (inactive) | -1.23 | -1.76 | -1.9 (inactive) | -1.66 | -0.505 (inactive) | -3.11 (inactive) | 0.162 (inactive) | 2.43 (inactive) | 0.72 (inactive) | -0.0021 (inactive) | 0.251 (inactive) | -4.69 | -0.0045
2 | COCCOC(=O)N1C(=O)[C@@]2(c3ccccc31)[C@H](c1ccc(OCCO)cc1)N1[C@H](c3ccccc3)[C@H](c3ccccc3)OC(=O)[C@H]1[C@@H]2C(=O)Nc1nc2ccccc2s1 | -1.38 | 0.73 | -1.18 | -1.15 | -1.57 | -3.4 | 0.576 (inactive) | -1.09 | -1.36 | 0.294 (inactive) | 0.269 | 1.29 (inactive) | -0.657 (inactive) | -0.383 (inactive) | 2 (inactive) | 1.11 (inactive) | -0.176 (inactive) | -0.524 (inactive) | 0.0486 | 0.259
3 | C=CCOC(=O)[C@H]1[C@@H]2C(=O)O[C@@H](c3ccccc3)[C@@H](c3ccccc3)N2[C@@H](c2ccc(OCCOC(=O)[C@H]3C[C@H]4C(=O)N[C@@H](CCCC[N+](C)(C)C)C(=O)N4[C@H]3c3cccc(OCCO)c3)cc2)[C@]12C(=O)Nc1ccc(I)cc12 | -0.319 | -0.0546 | 1.67 | 0.596 | 0.532 | -2 | -0.124 (inactive) | -0.51 | -1.31 | 0.134 (inactive) | -0.346 | 1.44 (inactive) | -0.0145 (inactive) | -2.44 (inactive) | 4.03 (inactive) | 2.44 (inactive) | 0.186 (inactive) | 0.57 (inactive) | 0.208 | -0.0373
4 | COC(=O)C[C@H]1O[C@]2(C(=O)N(C)c3ccccc32)[C@@H](C)[C@@H]1[Si](C)(C)c1ccc(C)cc1 | -1.55 | 0.163 | -0.151 | -1.5 | -4.12 | -0.39 | 0.329 (inactive) | -0.991 | 0.413 | -0.447 (inactive) | -0.501 | -2.64 (inactive) | 1.47 (inactive) | 0.0559 (inactive) | -0.884 (inactive) | 0.155 (inactive) | 1.37 (inactive) | -0.466 (inactive) | 0.789 | -0.0172
5 | COCCOC(=O)N1C(=O)[C@@]2(c3cc(C#CC4=CCCCC4)ccc31)[C@H](C(=O)N1CCN(c3ncccn3)CC1)[C@H]1C(=O)O[C@H](c3ccccc3)[C@H](c3ccccc3)N1[C@@H]2c1ccc(O)cc1 | 0.463 | 0.218 | 1.15 | 0.269 | -0.802 | -1.16 | 0.207 (inactive) | -0.31 | -1.3 | -0.869 (inactive) | -0.173 | 1.14 (inactive) | -1.81 (inactive) | 0.332 (inactive) | 1.16 (inactive) | 1.69 (inactive) | -0.766 (inactive) | -0.0604 (inactive) | -0.765 | 0.0589
6 | C[C@H]1C2=C3C(CC[C@H]4C(OCc5ccc(F)cc5C(F)(F)F)OC[C@](C)([C@@H]34)N(C(=O)OC(C)(C)C)C2)C2COC(=O)OCC21 (stereo not given in full) | -1.17 | 0.338 | -0.659 | -2.6 | -3.96 | -0.255 | -1.06 (inactive) | -0.325 | -0.183 | 0.117 (inactive) | -1.33 | -0.0764 (inactive) | -1.43 (inactive) | -0.047 (inactive) | 0.371 (inactive) | 0.235 (inactive) | -0.698 (inactive) | -0.398 (inactive) | -1.18 | 0.572
7 | CC(C)CNC(=O)[C@@]1(c2ccc([N+](=O)[O-])cc2)CC(=O)N(C2CCCCC2)[C@@H]1c1ccc(CO)cc1I | 0.304 | 0.13 | -0.108 | -2 | -0.317 | 1.15 | -0.472 (inactive) | -0.296 | 0.0603 | 1.02 (inactive) | 0.201 | -0.871 (inactive) | -0.0126 (inactive) | 0.797 (inactive) | 0.304 (inactive) | -0.294 (inactive) | 0.175 (inactive) | -0.683 (inactive) | 0.447 | 0.169
8 | C[C@]12C(=O)N(CCCCCCO)[C@@H]3C(=O)N(c4ccc(Cl)cc4)CC=CC31O[C@@H]1/C=C\CCCOC(=O)C12 (stereo not given in full) | 0.41 | 1.23 | 2.06 | 1.61 | 0.0929 | 1.09 | -0.317 (inactive) | 0.655 | 0.411 | -0.0459 (inactive) | -0.578 | -1.3 (inactive) | 0.423 (inactive) | -0.699 (inactive) | -0.0558 (inactive) | -1.29 (inactive) | -0.0299 (inactive) | 0.692 (inactive) | 1.05 | -0.235
